Test results reported in PubChem BioAssay.

Experiments:
[1] = tested on: Botulinum neurotoxin type F light chain protease (Clostridium botulinum); test: Botulinum neurotoxin type F light chain protease inhibition, multiplex microsphere flow cytometry, validation set (AID 588459); details: multiplex microsphere protease substrate cleavage assay, at 10 µM, stronger effect = higher value
[2] = target: Botulinum neurotoxin type A (Clostridium botulinum) (UniProt P0DPI0); test: BoNT/A light chain protease inhibitors, biochemical, multiplex microsphere flow cytometry, validation set (AID 588460); details: at 10 µM, stronger effect = higher value
Chain of Botulinum neurotoxin type A (Clostridium botulinum) (P0DPI0 whole entry, looked up): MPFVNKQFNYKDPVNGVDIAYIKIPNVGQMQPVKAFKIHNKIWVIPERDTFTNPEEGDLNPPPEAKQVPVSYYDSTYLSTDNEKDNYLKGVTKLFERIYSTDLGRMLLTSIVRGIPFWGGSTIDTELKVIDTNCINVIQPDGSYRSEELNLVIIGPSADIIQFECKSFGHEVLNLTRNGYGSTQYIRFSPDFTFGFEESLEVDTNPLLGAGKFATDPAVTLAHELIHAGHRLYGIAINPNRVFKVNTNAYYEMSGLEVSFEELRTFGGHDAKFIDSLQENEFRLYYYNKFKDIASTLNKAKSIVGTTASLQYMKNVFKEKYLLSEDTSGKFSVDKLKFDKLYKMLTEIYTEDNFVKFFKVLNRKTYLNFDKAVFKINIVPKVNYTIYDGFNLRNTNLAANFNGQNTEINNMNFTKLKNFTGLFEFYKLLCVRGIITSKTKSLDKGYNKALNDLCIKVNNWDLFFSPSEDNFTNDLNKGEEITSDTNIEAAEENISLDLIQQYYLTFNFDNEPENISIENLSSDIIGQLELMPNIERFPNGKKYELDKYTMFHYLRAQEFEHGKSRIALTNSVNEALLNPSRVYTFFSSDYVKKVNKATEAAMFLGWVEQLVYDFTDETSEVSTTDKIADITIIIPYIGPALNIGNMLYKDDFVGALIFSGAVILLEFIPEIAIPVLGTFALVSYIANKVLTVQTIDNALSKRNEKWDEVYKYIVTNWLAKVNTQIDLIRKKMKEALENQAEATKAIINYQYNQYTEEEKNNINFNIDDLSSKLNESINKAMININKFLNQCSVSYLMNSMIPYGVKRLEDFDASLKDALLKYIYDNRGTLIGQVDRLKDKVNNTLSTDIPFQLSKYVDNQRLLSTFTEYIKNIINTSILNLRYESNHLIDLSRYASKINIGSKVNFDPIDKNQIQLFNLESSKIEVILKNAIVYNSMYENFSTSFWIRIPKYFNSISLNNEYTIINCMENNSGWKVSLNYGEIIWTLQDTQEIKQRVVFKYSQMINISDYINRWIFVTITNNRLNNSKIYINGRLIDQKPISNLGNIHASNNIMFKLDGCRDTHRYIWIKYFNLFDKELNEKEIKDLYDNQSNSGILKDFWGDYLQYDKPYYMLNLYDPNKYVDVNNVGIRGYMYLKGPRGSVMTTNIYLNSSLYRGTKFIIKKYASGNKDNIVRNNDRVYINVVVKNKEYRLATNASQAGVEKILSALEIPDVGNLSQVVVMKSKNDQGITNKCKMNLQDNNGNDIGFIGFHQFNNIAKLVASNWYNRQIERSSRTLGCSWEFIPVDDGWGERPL

[3] = target: Lethal factor (Bacillus anthracis) (UniProt P15917); test: Lethal factor protease inhibitors, Bacillus anthracis, multiplex microsphere cleavage assay, validation set (AID 588461); details: flow cytometry, at 10 µM, stronger effect = higher value
Chain of Lethal factor (Bacillus anthracis) (P15917 whole entry, looked up): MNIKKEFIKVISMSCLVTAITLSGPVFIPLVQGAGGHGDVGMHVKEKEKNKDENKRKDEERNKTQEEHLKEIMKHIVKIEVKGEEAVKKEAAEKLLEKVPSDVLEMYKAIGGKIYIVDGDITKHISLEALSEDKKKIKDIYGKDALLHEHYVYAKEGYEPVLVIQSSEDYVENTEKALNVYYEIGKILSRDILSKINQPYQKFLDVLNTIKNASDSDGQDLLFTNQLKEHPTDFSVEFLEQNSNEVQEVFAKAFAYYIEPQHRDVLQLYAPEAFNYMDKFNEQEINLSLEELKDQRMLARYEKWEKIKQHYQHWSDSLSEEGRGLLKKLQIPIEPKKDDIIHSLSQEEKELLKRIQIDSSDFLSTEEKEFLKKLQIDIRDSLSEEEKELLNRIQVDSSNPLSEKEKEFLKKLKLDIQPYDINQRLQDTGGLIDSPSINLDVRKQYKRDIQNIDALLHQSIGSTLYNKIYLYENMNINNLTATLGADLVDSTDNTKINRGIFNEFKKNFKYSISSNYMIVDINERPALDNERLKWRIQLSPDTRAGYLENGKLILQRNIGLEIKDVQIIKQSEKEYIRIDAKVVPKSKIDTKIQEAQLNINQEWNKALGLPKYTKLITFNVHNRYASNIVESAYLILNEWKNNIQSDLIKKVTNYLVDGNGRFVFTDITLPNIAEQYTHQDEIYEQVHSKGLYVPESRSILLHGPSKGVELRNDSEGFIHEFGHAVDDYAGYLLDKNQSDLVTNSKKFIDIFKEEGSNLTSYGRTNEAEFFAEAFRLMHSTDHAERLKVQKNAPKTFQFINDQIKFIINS

Measured: inhibition

CC(=O)Nc1nnc(S(N)(=O)=O)s1
inactive: [1] 5.4% | [2] -0.3% | [3] -2.6%

CC(=O)Nc1c(I)c(NC(C)=O)c(I)c(C(=O)O)c1I
inactive: [1] -0.5% | [2] -1.9% | [3] 0.5%

CN(C)CCOc1ccccc1Cc1ccccc1
inactive: [1] 19.8% | [2] 1.6% | [3] 3.4%

O=C(O)CCCN1C(=O)NC2NC(=O)NC21 (stereo unspecified)
inactive: [1] 0.1% | [2] -0.8% | [3] 0.4%

COc1cc(C(=O)CCN2CCC(c3ccccc3)C2)cc(OC)c1OC (stereo unspecified)
inactive: [1] 0.2% | [2] 1.9% | [3] 6.6%

NC(=O)N1c2ccccc2C=Cc2ccccc21
inactive: [1] 1.3% | [2] -0.2% | [3] 8.1%

COc1ccc2c(CCNC(=O)c3ccc([N+](=O)[O-])cc3)c[nH]c2c1
inactive: [1] 1.6% | [2] -0.5% | [3] -5%

Cc1cccc(NC(=O)c2cc3ccccc3o2)c1
inactive: [1] 1.3% | [2] -0.4% | [3] -2.2%

COC(=O)c1cc(-c2c(C)oc3cc(OC)ccc3c2=O)c(C)o1
inactive: [1] -0.4% | [2] -2% | [3] -6.6%

COc1ccccc1CCn1cnc2c3cc(C)ccc3n(C)c2c1=O
inactive: [1] -0.5% | [2] -1% | [3] -9.2%

COc1ccc(-c2cc(=O)oc3c(C)c(O)c(CN(C)C)cc23)cc1
inactive: [1] 11.3% | [2] 0.6% | [3] -2.1%

O=C(/C=C/c1ccco1)NCc1ccc2c(c1)OCO2
inactive: [1] -2.9% | [2] -0.4% | [3] 6.8%

CC1CNCCN1S(=O)(=O)c1cccc2cnccc12 (stereo unspecified)
inactive: [1] 2.5% | [2] -0.1% | [3] 1.6%

C=CCNC(=O)c1ccc(-c2cccc([N+](=O)[O-])c2)o1
inactive: [1] -1.3% | [2] -0.6% | [3] -3%

COc1cc(C2NCCc3c2[nH]c2ccccc32)ccc1OC(C)C (stereo unspecified)
inactive: [1] 1.4% | [2] -0.5% | [3] 4.3%

O=C(NCCc1cccc(F)c1)[C@@H]1CSC2c3ccccc3C(=O)N21 (stereo partly specified)
inactive: [1] 0.2% | [2] -0.3% | [3] 0.6%

O=C(Cc1c[nH]c2ccccc12)OCCOC(=O)Cc1c[nH]c2ccccc12
inactive: [1] 0.9% | [2] -0.1% | [3] -5.9%
